# Screening results: PubChem BioAssay, National Center for Advancing Translational Sciences (NCATS)
# Only some compounds are listed: those with a hit (about 6.3% of all), similar ones and a draw of the others.
# TGFb SMAD3 inh: qHTS for Inhibitors of TGF-b. HepG2 CAGA-GFP TGF-b/SMAD3 reporter, GFP fluorescence, 18 h; TGF-beta stimulated, 500 pg/mL final. Potency, µM (series often up to 46.1 µM), inactives show at the highest dose activity, negative = inhibition, actives largely listed as inhibitors. 410,000 compounds, 1.2% hits. AID 588855, 2011; note: % is set by controls: 0 for no effect and ±100 for the full control effect; nearly all actives have a fitted effect of over 65% in size
#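 Smad-responsive CAGA-GFP expression was quantified in HEPG2 cells exposed to compounds and 500 pg/mL final TGF-beta for 18 h at 37 degrees C; unstimulated wells defined full inhibition.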
# ATXN2 expr inh: Primary qHTS for Inhibitors of ATXN expression | HEK-293 ATXN2-luciferase reporter, luminescence, 24 h | Potency, µM (series often up to 57 µM), without a hit: at the top dose activity change, negative = inhibition, actives largely listed as inhibitors | 360,000 compounds, 0.72% hits; note: % is set by controls: 0 for no effect and ±100 for the full control effect; nearly all actives have a fitted effect of over 55% in size
#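 qHTS (up to 57 uM final) was run with 24 h compound exposure of reporter cells at 37 °C. Each well was multiplexed: SteadyGlo luminescence measured ATXN2-luciferase expression after a fluorogenic Gly-Phe-AFC viability readout (25 uM final).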
# ATXN viability: Viability Counterscreen for Primary qHTS for Inhibitors of ATXN expression. Potency, µM (highest dose often 56.7 µM), hits mostly cytotoxic. S2 cells (HEK-293 line with an ATXN2-luciferase reporter) viability, CellTiter-Fluor protease fluorescence, 24 h. 400,000 compounds, 0.49% hits. AID 651635, 2014; note: nearly all actives have a fitted effect of over 40% in size
# HepG2 viability: qHTS for Inhibitors of TGF-b: Cytotox Counterscreen | HepG2 CAGA-GFP viability, ATP luminescence, 18 h | Potency, µM (doses to about 46.1 µM), for inactives: top-dose activity change, negative = cytotoxicity, actives largely listed as cytotoxic | 410,000 compounds, 0.76% hits | AID 588856, 2011
#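 HepG2 CAGA-GFP cells (1000/well, DMEM with 1% FBS) received compound, then TGF-beta at 500 pg/mL final, and were incubated 18 hours at 37 degrees C. Viability was read by CellTiter-Glo luminescence. Media-only wells were set as complete cell-killing and DMSO as no toxicity.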
# RORg inh: qHTS for inhibitors of ROR gamma transcriptional activity. Drosophila S2 Gal4-RORgamma UAS-luciferase reporter, 20 h. Potency, µM (titrated, usually from 53.6 µM), inactives show top-dose activity change, negative = inhibition, hits mostly inhibitors. 310,000 compounds, 5.4% hits. AID 2551, 2010; note: % is set by controls: 0 for no effect and ±100 for the full control effect; nearly all actives have a fitted effect of over 60% in size
# Target sequence (P51450 whole entry, looked up, the tested form may be a part): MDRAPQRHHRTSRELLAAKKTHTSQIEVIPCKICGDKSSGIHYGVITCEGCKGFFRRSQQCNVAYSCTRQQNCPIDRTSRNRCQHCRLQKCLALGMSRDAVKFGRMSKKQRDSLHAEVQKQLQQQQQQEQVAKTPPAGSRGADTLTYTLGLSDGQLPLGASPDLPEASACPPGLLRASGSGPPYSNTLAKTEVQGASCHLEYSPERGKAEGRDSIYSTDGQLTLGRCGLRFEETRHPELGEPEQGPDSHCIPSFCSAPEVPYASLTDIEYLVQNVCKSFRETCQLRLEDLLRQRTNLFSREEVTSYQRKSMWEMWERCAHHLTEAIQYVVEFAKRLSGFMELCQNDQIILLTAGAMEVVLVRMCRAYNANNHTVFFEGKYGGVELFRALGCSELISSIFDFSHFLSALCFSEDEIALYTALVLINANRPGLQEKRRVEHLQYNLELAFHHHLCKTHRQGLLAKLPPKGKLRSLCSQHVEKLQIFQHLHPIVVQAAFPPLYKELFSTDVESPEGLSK
#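 Drosophila S2 cells stably expressing Gal4-DBD/mouse RORγ fusion under metallothionein promoter plus UAS-luciferase; compound 1 h, then 700 uM CuSO4 induction for 20 h at ambient temperature; inhibition read as reduced luminescence.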
# VP16 counter: VP16 counterscreen qHTS for inhibitors of ROR gamma transcriptional activity; Drosophila S2 Gal4-VP16 UAS-luciferase, luminescence, 20 h; Potency, µM (highest dose often 53.6 µM), for inactives: top-dose activity, negative = inhibition, hits mostly inhibitors; 310,000 compounds, 3.5% hits;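 note: Gal4-VP16 expression switched on by copper sulfate through the metallothionein promoter; % is set by controls: 0 for no effect and ±100 for the full control effect; nearly all actives have a fitted effect of over 50% in size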
# Starred values were filed as active, the others as inactive; i = inactive; ? = inconclusive; / = not tested or not shown; [ ] = another dose, or the depositor's remark. Calls come from the whole dose curve; as a rule, active = well fitted curve in the direction sought with a large enough effect; inconclusive = small, poorly fitted or top-dose-only effect, or another doubt; inactive = no such curve, though single readings can be large; an effect the other way counts as inactive or inconclusive. Potency is the fitted concentration of half-maximal effect.
SMILES,TGFb SMAD3 inh,ATXN2 expr inh,ATXN viability,HepG2 viability,RORg inh,VP16 counter
COc1cc(NS(=O)(=O)c2cc(Br)cc3c2N(C(=O)C2CC2)CC3)cc(OC)c1,2.24µM*,/,/,-22.6%,/,/
CCOC(=O)N1CCN(c2ncnc3scc(-c4ccccc4)c23)CC1,-15.5%,-22.9%,i,-21.8%,21.7%,3.6%
O=C(NCCc1ccccc1)c1cccc2c(-c3cccnc3)coc12,15.7%,2.2%,i,-25.2%,/,/
COc1ccc(C(=O)CC(=O)c2ccccc2)cc1,0.0%,80.2%,i,-52.4%,/,/
CCC(C)NC(=O)c1ccccc1NC(=O)c1ccc(CSc2ccccc2)cc1 (centres undefined),?,-11.3%,i,15.8µM*,-7.8%,?
COC(=O)[C@@]1(Cc2ccc(F)cc2)[C@H]2c3cc(C(=O)N(C)C)n(Cc4cccc5ccccc45)c3C[C@H]2CN1C(=O)c1ccccc1,/,/,/,/,44.4%,-15.3%
Cc1nn(C)c(Nc2ccc(Br)cc2)c1Br,-0.9%,-17.0%,i,4.7%,?,11.2µM*
Cc1nc(C)c(CC(=O)N2CCOc3ccc(CN4CCN(c5ccccn5)CC4)cc3C2)s1,/,/,i,/,/,/
C=CCn1c(C)cc(C(=O)CSc2nc3ccccc3[nH]2)c1C,-2.4%,?,?,-2.0%,10µM*,12.6µM*
C[C@H](CCC(=O)O)[C@H]1CCC2C3C[C@H](O)[C@@H]4C[C@H](O)CC[C@]4(C)C3CC[C@@]21C (some centres undefined),/,0.3%,/,/,/,/
Cc1nc(C)c(-c2csc(Nc3ccc(Cl)cn3)n2)s1,?,/,?,-25.4%,/,/
Cc1ccc(-c2noc(CCC(=O)NCCCN3CCN(c4cccc(Cl)c4)CC3)n2)cc1,-4.6%,?,i,-23.5%,3.98µM*,14.1µM*
COc1ccc(CC(N)c2csc(NC(=O)Nc3ccc(OC)cc3)n2)cc1 (centres undefined),?,?,?,-81.6%,/,/
Cc1cccc(NC(=O)N2CC(=O)Nc3sc4c(c3C2c2ccccc2)CCCC4)c1C (centres undefined),?,/,/,-14.2%,/,/
CCn1ncc(Cl)c1C(=O)NC(=S)Nc1c(C)cc(C)cc1[N+](=O)[O-],-25.9%,-17.2%,?,-7.7%,1.26µM*,12.6µM*
CCc1ccc(OCC(=O)N/N=C(\C)c2ccc(O)cc2O)cc1,-19.4%,?,i,-32.1%,12.6µM*,?
COc1ccc(-c2c(C)nn3c(C(F)(F)F)cc(-c4ccccc4)nc23)cc1OC,5.2%,/,/,2.4%,/,/
CCN(CC)CCNC(=O)c1nn(-c2ccc(Cl)cc2)c2c1CCc1cc(OC)ccc1-2,?,?,?,14.1µM*,/,/
S=c1[nH]nc(-c2ccccc2)c2ccccc12,2.5%,2.0%,i,1.7%,7.08µM*,11.2µM*
CCNC(=O)/C(C#N)=C/c1c(N(Cc2ccccc2)Cc2ccccc2)nc2ccccn2c1=O,?,0.6%,i,-32.5%,22.6%,-23.1%
Fc1ccc(NC(=S)NCCc2ccccn2)cc1,9.8%,-9.3%[11.3 µM],i,11.0%,10µM*,?
COc1cc(OC)c(OC)cc1/C=N/NC(=S)NCC1CCCO1 (centres undefined),-61.9%,-4.2%,i,-14.6%,6.31µM*,14.1µM*
O=C(C[n+]1ccccc1Br)c1ccc(Cl)cc1,27.8%,/,/,7.9%,/,/
COc1cc2c(cc1OC)C(c1ccc(-c3ccc(Cl)cc3Cl)o1)=NCC2,14.1µM*,?,?,-64.5%,6.31µM*,20µM*
Cc1ccc(-c2nc(=Nc3ccccc3)sn2-c2ccccc2)cc1,3.55µM*,/,/,4.47µM*,/,/
SMILES,TGFb SMAD3 inh,ATXN2 expr inh,ATXN viability,HepG2 viability,RORg inh,VP16 counter
NCCCC[C@H](NC(=O)[C@@H]1CCCN1C(=O)[C@@H]1CSSC[C@H](N)C(=O)N[C@@H](Cc2ccccc2)C(=O)N[C@@H](Cc2ccccc2)C(=O)N[C@@H](CCC(N)=O)C(=O)N[C@@H](CC(N)=O)C(=O)N1)C(=O)NCC(N)=O,/,/,i,/,/,/
COc1ccccc1Nc1nc(-c2sc(NC(=O)c3ccc([N+](=O)[O-])cc3)nc2C)cs1,/,/,/,/,3.98µM*,-29.6%
CNC[C@@H](Cc1ccccc1)NC[C@@H](CC1CCCCC1)NCCCc1ccccc1,?,?,20µM*,12.6µM*,?,?
COc1ccc(C(=O)NC(=S)Nc2cccnc2)cc1Cl,-1.5%,15.4%,i,-8.6%,10µM*,-7.8%
COc1ccc(NC(=O)C/C(C)=N/NC(=O)c2ccncc2)c([N+](=O)[O-])c1,5.1%,9.4%,i,-5.6%,12.6µM*,-20.8%
CCOc1ccc(NC(=S)NC(=O)c2c(Cl)cnn2CC)c([N+](=O)[O-])c1,-6.7%,-0.2%,i,2.7%,7.94µM*,?
Cc1cnc2c(C)ccc(C)c2c1/C=C/c1ccc(N(C)C)cc1,-5.2%,/,/,-3.9%,/,/
Cc1ccc(S(=O)(=O)NNC(=S)Nc2ccc(Cl)cc2)cc1,-18.9%,-22.4%,i,5.0%,-29.1%,-5.9%
Cc1ccc(S(=O)(=O)CCC(=O)Nc2cc(C)on2)cc1,-8.2%,/,i,1.3%,/,/
Clc1ccc(CNCCC2=CCCCC2)cc1,7.8%,-39.0%,?,-30.5%,-5.1%,-0.9%
S=c1[nH]nc(-c2ccc(Cl)cc2)n1CCCN1CCOCC1,-5.1%,/,?,-9.4%,10µM*,-3.0%
O=C(CNc1ccccc1)N/N=C/c1cn(-c2ccccc2)nc1-c1ccccc1,2.8%,0.5%,i,6.6%,-3.9%[10 µM],1µM*
O=S(=O)(Nc1ccc(-c2ccc3nncn3n2)cc1)c1cc(F)ccc1F,6.4%,-1.1%,i,-11.7%,/,/
Cc1cc(=O)oc2cc(O[C@@H]3SC[C@@H](O)[C@H](O)[C@H]3O)ccc12,/,12.9%,i,/,/,/
CCOC(=O)c1c(-c2cccc([N+](=O)[O-])c2)csc1NC(=O)CCCOc1ccccc1,-3.2%,-6.0%,i,3.8%,?,8.91µM*
Cc1ccc(Nc2nc(N)nc(CCl)n2)cc1,?,11.2µM*,/,-23.1%,?,?
O=S1(=O)CC(N2CCSCC2)CN1Cc1cn(Cc2ccc(C(F)(F)F)cc2)nn1 (centres undefined),/,1.2%,i,/,/,/
O=C(N/N=C/c1ccccn1)c1ccccc1,-15.2%,-26.6%,?,-14.3%,16.5%,-12.4%
Oc1cc(-c2nc3ccccc3s2)cc2c1OCCN(Cc1cccn1-c1ncccn1)C2,/,/,i,/,/,/
O=C(NC1CCN(Cc2ccccc2)C1)c1cnn(-c2ncc3c(n2)-c2ccccc2CC3)c1C1CC1 (centres undefined),/,/,i,/,/,/
